The panel holds about 79,000 compounds, 15% with a hit somewhere; the sample as a whole holds those more often. Unmarked numbers belong to inactive results. Active and inactive are the calls of the source. No stated cut-off is given here; in the data, active means growth inhibition above about 70%; inactive means the rest.
Assay: NCI Yeast Anticancer Drug Screen. Data for the CLN2oe strain (AID 163);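 further: 0% = growth of vehicle-only control cultures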
Conditions: S. cerevisiae CLN2oe strain, hits give high values
Description: Growth inhibition of yeast strains with defined genetic alterations is measured as a screen for potential anti-cancer activity. Selected strains with alterations in DNA damage repair or cell cycle control were exposed to compounds and growth inhibition was measured relative to vehicle treated controls. The strain used in this assay is CLN2oe

Row | Structure (SMILES) | growth inhibition (at 1.2 µM) | growth inhibition (at 3.7 µM) | growth inhibition (at 11.0 µM) | growth inhibition (at 33.0 µM) | growth inhibition (at 100.0 µM)
1 | C/C(=N/NC(=S)N1CCCCCC1)c1cccc(/C(C)=N\NC(=S)N2CCCCCC2)n1 | -4% | -4% | -6% | -5% | 23%
2 | Cc1ccc(NN(NC(=O)OC(C)C)C(=O)OC(C)C)cc1 | -3% | -11% | -5% | 1% | 5%
3 | COC(=O)CCNc1c2ccccc2nc2cccc([N+](=O)[O-])c12 | 7% | 50% | 89% (active) | 96% (active) | 98% (active)
4 | COc1ccc(Br)c(C(=O)Sc2nnnn2-c2cccc(Cl)c2)c1 | 6% | 3% | 3% | 5% | 94% (active)
5 | Cc1cc(N=Nc2ccc(S(=O)(=O)[O-])cc2)cc(C(=O)[O-])c1[O-].NC1CCCCC1N.[Na+].[Pt+4] | 5% | 21% | 95% (active) | 99% (active) | 98% (active)
6 | O=C1CSc2cc([N+](=O)[O-])ccc2N1 | -3% | -14% | -8% | -19% | -13%
7 | CC(C)C1=CC2=C[C@H](O)[C@H]3C(C)(C)CCC[C@]3(C)C2=C(O)C1=O | -4% | 4% | 76% (active) | 99% (active) | 95% (active)
8 | Cc1c(Cl)ccc2c1S(=O)(=O)c1cccc(Cl)c1-2 | -5% | 6% | 8% | -4% | -18%

From PubChem BioAssay (NCI)
